Laboratory results from PubChem BioAssay (Tox21).
Results filed as inconclusive are left out. Where a call stands in place of a potency, no number is given. Active and inactive are the calls of the source. Unless noted, calls follow the shape of the dose curve; as a rule, active = well fitted curve in the direction sought with a large enough effect in the repeat runs; inconclusive = weak or mixed curves; inactive = no such curve, though single readings can be large; an effect the other way counts as inactive or inconclusive.

How the values were obtained:
[1] = qHTS assay for identifying genotoxic compounds that show differential cytotoxicity against isogenic chicken DT40 cell lines with known DNA damage response pathways - wild type cell line (AID 743012); details: DT40 wild type chicken cells viability, CellTiter-Glo, 40 h; series mostly up to 68.4 µM; also: nearly all actives have a fitted effect of over 60% in size
In short: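 Wild type DT40, 300 cells/well, ~0.5 h settle at 37 C/5% CO2; compounds in DMSO added by pintool; 40 h at 37 C/5% CO2; CellTiter-Glo, 30 min RT; luminescence.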

[2] = qHTS assay for identifying genotoxic compounds that show differential cytotoxicity against isogenic chicken DT40 cell lines with known DNA damage response pathways - Rev3 mutant cell line (AID 743014); details: chicken DT40 Rev3-/- viability, CellTiter-Glo, 40 h; series mostly up to 68.4 µM; also: nearly all actives have a fitted effect of over 55% in size; also: potency is read from the fitted curve at half-maximal effect
[3] = qHTS assay for identifying genotoxic compounds that show differential cytotoxicity against isogenic chicken DT40 cell lines with known DNA damage response pathways - Rad54/Ku70 mutant cell line (AID 743015); details: DT40 Rad54/Ku70 mutant viability, CellTiter-Glo, 40 h; series mostly up to 66.8 µM; also: nearly all actives have a fitted effect of over 60% in size
[4] = qHTS assay to identify small molecule antagonists of the androgen receptor (AR) signaling pathway - cell viability counter screen (AID 743033; also: nearly all actives have a fitted effect of over 45% in size); details: AR-bla HEK293 viability, CellTiter-Glo luminescence, 16 h; series mostly up to 58.5 µM
[5] = qHTS assay to identify small molecule antagonists of the androgen receptor (AR) signaling pathway using the MDA cell line - cell viability counter screen (AID 743041; also: nearly all actives have a fitted effect of over 45% in size); details: MDA-kb2 viability, CellTiter-Fluor, 16 h, cells co-treated with R1881 androgen agonist; series mostly up to 70.3 µM
In short: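 Same-well cytotoxicity was assessed by CellTiter-Fluor in MDA-kb2 AR-luc cells after 16 h of compound treatment under R1881 agonism.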

[6] = qHTS assay to identify small molecule antagonists of the thyroid receptor (TR) signaling pathway - cell viability counter screen (AID 743064); details: GH3.TRE-Luc viability, CellTiter-Fluor, 24 h; series mostly up to 70.3 µM; also: nearly all actives have a fitted effect of over 50% in size
In short: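 Same-well viability check: GH3.TRE-Luc cells stimulated with 1 nM T3 alongside test compound for 23.5 h, followed by CellTiter-Fluor fluorescence.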

[7] = qHTS assay to identify small molecule antagonists of the thyroid receptor (TR) signaling pathway (AID 743065); details: GH3.TRE-Luc, T3-stimulated luciferase inhibition, 23.5 h; series mostly up to 70.3 µM; also: nearly all actives have a fitted effect of over 55% in size
In short: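 GH3.TRE-Luc rat pituitary cells (two TREs driving luciferase) were dosed with compound, then stimulated with 1 nM T3 (final) for 23.5 h at 37 C. ONE-Glo luminescence was the read-out, with CellTiter-Fluor fluorescence as the cytotoxicity counter-screen.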

[8] = system: thyroid hormone receptor (rat, GH3 cells); assay: qHTS assay to identify small molecule agonists of the thyroid receptor (TR) signaling pathway (AID 743066; calls by dose curve); details: GH3.TRE-Luc cells, TR agonist luciferase, 24 h; series mostly up to 83.9 µM
[9] = target: Estrogen receptor (Homo sapiens) (UniProt P03372); assay: qHTS assay to identify small molecule antagonists of the estrogen receptor alpha (ER-alpha) signaling pathway (AID 743069; active = well fitted curve in the direction sought with a large enough effect in the signal ratio in the repeat runs, not every such curve was filed as active; the % refers to the signal ratio); details: HEK293 ER-alpha-UAS-bla, beta-lactamase ratio, antagonist mode; series mostly up to 69.4 µM
In short: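 Reporter cells (ER-alpha-bla, HEK293 background) are conditioned overnight in stripped-serum medium (2% charcoal-stripped FBS). Compound and 17beta-estradiol exposure runs 18 hr at 37C, 5% CO2.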

[10] = qHTS assay to identify small molecule antagonists of the estrogen receptor alpha (ER-alpha) signaling pathway - cell viability counter screen (AID 743074; calls by dose curve;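 also: HEK293 cells carrying ER-alpha-UAS-bla reporter stimulated with 17beta-estradiol; nearly all actives have a fitted effect of over 45% in size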); details: ERalpha-bla HEK293 viability, CellTiter-Glo luminescence, 18 h; series mostly up to 69.4 µM
[11] = target: Estrogen receptor (Homo sapiens) (UniProt P03372); assay: qHTS assay to identify small molecule agonists of the estrogen receptor alpha (ER-alpha) signaling pathway (AID 743075; calls by dose curve;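 also: HEK293 GripTite cells with ER-alpha and UAS-driven beta-lactamase reporter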); details: HEK293 ER-alpha-UAS-bla, beta-lactamase FRET ratio, 18 h; series mostly up to 70.1 µM
[12] = target: Estrogen receptor (Homo sapiens) (UniProt P03372); assay: qHTS assay to identify small molecule agonists of the estrogen receptor alpha (ER-alpha) signaling pathway using the BG1 cell line (AID 743079); details: BG1Luc4E2 cells, ERE-luciferase agonist, 22 h; series mostly up to 70.3 µM; also: nearly all actives have a fitted effect of over 20% in size
[13] = qHTS assay to identify small molecule antagonists of the estrogen receptor alpha (ER-alpha) signaling pathway using the BG1 cell line (AID 743080; calls by dose curve;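 also: BG1 cells stimulated with 17beta-estradiol alongside compound; nearly all actives have a fitted effect of over 25% in size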); details: BG1Luc4E2 ERE-luciferase antagonist mode, luminescence; series mostly up to 70.3 µM
In short: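 Luminescence from a 4×ERE-luciferase reporter in BG1-Luc-4E2 cells served as read-out. Cells, pre-cultured 5 days in stripped-serum phenol-red-free medium, were exposed to compound with 17beta-estradiol co-stimulation for 21.5 h at 37 C.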

[14] = qHTS assay to identify small molecule antagonists of the estrogen receptor alpha (ER-alpha) signaling pathway using the BG1 cell line - cell viability counter screen (AID 743081); details: BG1Luc4E2 viability, CellTiter-Fluor, 22 h; series mostly up to 70.3 µM;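 also: compound given together with 17beta-estradiol as the ER stimulus; nearly all actives have a fitted effect of over 45% in size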
Aromatase (Homo sapiens) = Aromatase (Homo sapiens) (UniProt P11511); assay: qHTS assay to identify aromatase inhibitors (AID 743083); details: MCF-7 aro ERE, testosterone-driven ERE luciferase, 24 h; series mostly up to 70.3 µM; also: nearly all actives have a fitted effect of over 55% in size
[15] = qHTS assay to identify aromatase inhibitors - cell viability counter screen (AID 743084); details: MCF-7 aro ERE viability, CellTiter-Fluor, 24 h; series mostly up to 70.3 µM;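 also: cells stimulated with testosterone during compound exposure; nearly all actives have a fitted effect of over 55% in size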

Sequence of Estrogen receptor (Homo sapiens) (P03372 whole entry, looked up): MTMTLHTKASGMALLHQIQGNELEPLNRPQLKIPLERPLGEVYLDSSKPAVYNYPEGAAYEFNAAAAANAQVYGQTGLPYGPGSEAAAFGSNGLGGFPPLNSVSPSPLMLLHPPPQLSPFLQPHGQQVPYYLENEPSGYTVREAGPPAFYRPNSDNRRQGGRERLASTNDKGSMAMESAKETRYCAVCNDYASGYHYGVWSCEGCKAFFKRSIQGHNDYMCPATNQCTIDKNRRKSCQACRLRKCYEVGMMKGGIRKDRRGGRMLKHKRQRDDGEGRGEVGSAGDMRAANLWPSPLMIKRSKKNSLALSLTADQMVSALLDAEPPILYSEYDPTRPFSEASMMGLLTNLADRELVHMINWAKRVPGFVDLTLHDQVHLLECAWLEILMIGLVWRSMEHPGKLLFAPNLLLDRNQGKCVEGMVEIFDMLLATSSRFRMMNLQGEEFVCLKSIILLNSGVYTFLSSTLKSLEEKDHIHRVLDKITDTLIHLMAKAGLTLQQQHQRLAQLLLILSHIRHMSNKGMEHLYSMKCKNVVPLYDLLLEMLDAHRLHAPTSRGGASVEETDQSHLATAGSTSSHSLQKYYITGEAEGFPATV
Sequence of Aromatase (Homo sapiens) (P11511 whole entry, looked up): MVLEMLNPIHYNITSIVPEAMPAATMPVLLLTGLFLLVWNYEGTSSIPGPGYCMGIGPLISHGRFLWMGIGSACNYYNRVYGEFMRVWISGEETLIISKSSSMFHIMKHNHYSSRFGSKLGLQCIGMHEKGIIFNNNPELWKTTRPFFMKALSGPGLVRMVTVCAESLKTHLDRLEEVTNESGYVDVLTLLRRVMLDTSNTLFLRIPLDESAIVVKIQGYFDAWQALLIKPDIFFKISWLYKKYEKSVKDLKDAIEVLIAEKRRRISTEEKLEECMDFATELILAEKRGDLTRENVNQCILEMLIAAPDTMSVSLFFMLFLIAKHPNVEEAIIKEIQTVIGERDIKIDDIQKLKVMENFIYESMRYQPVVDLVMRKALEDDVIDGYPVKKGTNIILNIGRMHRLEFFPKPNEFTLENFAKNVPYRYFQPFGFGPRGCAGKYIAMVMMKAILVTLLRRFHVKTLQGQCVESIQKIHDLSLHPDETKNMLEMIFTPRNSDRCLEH

Compound	Potency [1]	Potency [2]	Potency [3]	outcome [4]	outcome [5]	Potency [6]	Potency [7]	Potency [8]	outcome [9]	Potency [10]	Potency [11]	Potency [12]	Potency [13]	outcome [14]	Potency (Aromatase (Homo sapiens))	outcome [15]
Cc1ccc(S(=O)(=O)NC(=O)NN2CC3CCCC3C2)cc1 (stereo not drawn)	inactive	inactive	inactive	inactive	inactive	inactive	inactive	inactive	inactive	inactive	inactive	inactive	inactive	inactive	inactive	inactive
CCCCOCCCC	inactive	inactive	inactive	inactive	–	inactive	inactive	inactive	inactive	inactive	inactive	inactive	inactive	inactive	inactive	inactive
O=C(O)P(=O)(O)O	inactive	–	inactive	inactive	inactive	inactive	inactive	inactive	–	inactive	–	–	–	inactive	inactive	inactive
CCO[Si](CC(C)C)(OCC)OCC	inactive	24.3 µM (active)	inactive	–	inactive	–	inactive	inactive	inactive	inactive	inactive	inactive	inactive	inactive	inactive	–
N#CC1(N)CCCCC1	inactive	inactive	inactive	inactive	inactive	–	inactive	inactive	–	inactive	inactive	inactive	inactive	inactive	inactive	–
